This is one part of a sample in which hits are shown more often than they occur.
DUX4 inh = blocks DUX4-driven transcriptional activation | hit rate 0.8% among 37,000 | 293T-iDUX4 ZSCAN4-Gaussia luciferase reporter, 24 h; active compounds read low | activity change, negative = inhibition, % (test concentration not listed) | AID 1224904;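 active = mean inhibition of at least 10% in the main channel, exceeding the control channel by a set limit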;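 also: 0% = median of neutral control wells and -100% = median of positive control wells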
The depositor's hits bear a star; ! = repeats disagree.

SMILES	DUX4 inh
O=C(Cc1ccncc1)N1CCCCN2[C@@H](CO)[C@@H](c3ccc(-c4ccncc4)cc3)[C@@H]2C1	14
Cc1ccc(OC(=O)N(C)C[C@@H]2OCc3ccccc3-c3c(n(C)c4ccccc34)C(=O)N([C@@H](C)CO)C[C@H]2C)cc1	3
COC(=O)C[C@@H]1CC[C@H]2NC[C@@H](O)COC[C@@H]2O1	5
COC(=O)[C@@H]1[C@@H](CO)[C@@H]2Cn3c(ccc(C4=CCCC4)c3=O)[C@H]1N2Cc1ccccn1	0
O=C([C@H]1N[C@H]2c3cccc(=O)n3C[C@H]2[C@@H]1CO)N1CCCCC1	2
O=C(Cc1ccncc1)N1CCCCN2[C@H](CO)[C@@H](c3ccc(C#Cc4ccccc4F)cc3)[C@H]2C1	-28*
O=C1CNC[C@@H]2[C@@H](c3ccc(Br)cc3)[C@@H](CO)N12	16
COC(=O)[C@@H]1[C@@H](CO)[C@@H]2Cn3c(ccc(-c4cccnc4)c3=O)[C@H]1N2S(=O)(=O)c1ccccc1C	2
O=C(Cc1ccncc1)N1CCCCN2[C@H](C1)[C@H](c1ccc(C#Cc3ccccc3F)cc1)[C@@H]2CO	-63*
O=C(Cc1ccccc1)N1CC2(C1)[C@@H](c1ccccc1)[C@H](CO)N2Cc1cccc(F)c1	-10

Assay outcomes: PubChem, Broad Institute
